# Source: PubChem BioAssay (National Center for Advancing Translational Sciences (NCATS))
# SNCA viab count – reduces viability of HEK-293 SNCA reporter cells; Potency, µM (titrated, usually from 57.1 µM), for the others: at the top dose activity change, negative = cytotoxicity, hits mostly cytotoxic; HEK-293-SNCA-luc viability, GF-AFC fluorescence, 24 h; hit rate 0.12% among 150,000; AID 1671193;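 also: potency is read from the fitted curve at half-maximal effect; 0% = DMSO-treated cells and -100% = medium-only wells without cells; nearly all actives have a fitted effect of over 30% in size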
#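 Cytotoxicity counterscreen: after 24 h compound treatment of genome-edited SNCA-luciferase HEK-293 cells, live-cell protease substrate GF-AFC read by fluorescence after 30 min; activity scaled between DMSO (0%) and medium-only (-100%), curves Hill-fitted.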
# SNCA expr inh – inhibitors of alpha-synuclein (SNCA) gene expression; HEK-293 SNCA-luciferase knock-in, luminescence, 24 h; hit rate 0.17% among 140,000; Potency, µM (titrated, usually from 57.2 µM), inactives show at the highest dose activity change, negative = inhibition, most hits filed as inhibitors;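 also: potency is read from the fitted curve at half-maximal effect; plate controls were DMSO cells for no effect and cell-free wells for full effect; nearly all actives have a fitted effect of over 45% in size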
# KDM5B inhibitor – inhibitors of human KDM5B histone demethylase; Q9UGL1; KDM5B demethylase, FDH-coupled NADH fluorescence (FDH is formaldehyde dehydrogenase); Potency, µM (series often up to 57.7 µM), hits mostly inhibitors; hit rate 2.6% among 220,000; AID 1347165; also: potency is read from the fitted curve at half-maximal effect; 0% is about no effect; nearly all actives have a fitted effect of over 70% in size
#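 KDM5BΔAP (200 nM final) in 50 mM HEPES pH 7.5, 0.01% Tween-20 was preincubated 10 min at RT with compound over a concentration range. Substrate mix (H3K4me3 12.5 µM, α-KG 25 µM, Fe²⁺, ascorbate, NAD⁺, FDH) was added, and NADH fluorescence change over 30 min gave dose-response curves.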
# IP6K1 inh – blocks human inositol hexakisphosphate kinase 1 | Q92551 | IP6K1 kinase, ADP-Glo luminescence, 2 h; active compounds read low | activity change, % (series mostly up to about 58 µM) | hit rate 0.81% among 140,000 | AID 1645851; in the data active = activity change below about -25%; also: % is scaled to controls: 0 for no effect and ±100 for the full control effect
# Target sequence (Q92551 whole entry, looked up): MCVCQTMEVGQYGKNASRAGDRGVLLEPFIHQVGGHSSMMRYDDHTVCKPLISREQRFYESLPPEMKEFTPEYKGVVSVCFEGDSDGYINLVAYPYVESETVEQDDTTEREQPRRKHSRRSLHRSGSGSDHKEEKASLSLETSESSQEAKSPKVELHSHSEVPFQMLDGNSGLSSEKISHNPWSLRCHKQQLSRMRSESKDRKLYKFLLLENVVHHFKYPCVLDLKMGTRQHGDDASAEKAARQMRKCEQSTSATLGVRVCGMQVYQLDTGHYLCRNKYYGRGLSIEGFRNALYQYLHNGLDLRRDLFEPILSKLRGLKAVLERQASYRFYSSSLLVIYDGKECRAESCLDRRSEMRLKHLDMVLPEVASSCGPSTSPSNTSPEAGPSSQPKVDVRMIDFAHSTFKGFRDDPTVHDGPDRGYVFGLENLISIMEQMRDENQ
#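 ADP-Glo luminescence measures ADP made by human IP6K1 during a 2 h RT reaction with ATP/IP6 (mix at 1.3 mM/130 uM); top library doses 57.5 and 19.1 uM final.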
# * = called active by the depositor; i = inactive; ? = inconclusive; · = no result shown; [ ] = another dose, or the depositor's remark. Rows were chosen to be rich in hits. Some 3% of all compounds tested hit in one or more screens of this group. Unless noted, calls follow the shape of the dose curve; as a rule, active = well fitted curve in the direction sought with a large enough effect; inconclusive = small, poorly fitted or top-dose-only effect, or another doubt; inactive = no such curve, though single readings can be large; an effect the other way counts as inactive or inconclusive.
SMILES,SNCA viab count,SNCA expr inh,KDM5B inhibitor,IP6K1 inh
COCCN1Cc2ccc(NCC(C)C)nc2C(C)(C(=O)NC2CC2)C1 (stereo unspecified),-7.1%[87.6 µM],-21.9%[87.6 µM],31.6µM*,20.5
COC(=O)[C@@H]1Cc2c([nH]c3ccccc23)[C@H]2C[C@@H](NCCN(C)C)C[C@@H](c3ccc(F)cc3)N21,-16.6%,-9.8%,25.1µM*,3.4
Cc1ccc(OCc2nc(C3CCCN3C(=O)Nc3ccc(C)c(F)c3)no2)cc1 (stereo unspecified),-0.2%,18.2%,i,-5.7
CCN(CC)S(=O)(=O)c1ccc(-c2csc(=Nc3cccc(C(F)(F)F)c3)n2Cc2ccc3c(c2)OCO3)cc1,7.2%,-0.8%,?,-4.4
Cc1cccc(-c2cccc(CN3CCC(NC(=O)c4cccc(Cl)c4)CC3)c2)c1,?,?,·,3.4
O=[S+]([O-])(Cc1ccccc1)N1C[C@@H](CO)[C@@H]2Oc3ccc(Cl)cc3[C@@H]21,·,·,·,11.0
COc1ccccc1-c1ccc2ncnc(NC3CCNCC3)c2c1,6.5%,20.4%,·,·
c1cc(CN2CCNc3cc(-c4ccsc4)ncc3C2)ccn1,9.1%[87.6 µM],7.4%[87.6 µM],35.5µM*,-15.8
O=C(CCc1ccccc1)N1CCCN(c2cc(-c3ccc(Cl)cc3)[nH]n2)CC1,-6.5%,2.9%,?,2.5
CCc1nc2nccc(-c3ccc(Br)cc3)n2n1,22.2%,3.6%,15.8µM*,12.4
CNc1nccnc1-c1ccccc1S(=O)(=O)NC(C)(C)C,-0.5%,-4.1%,28.2µM*,3.7
CC(NC(=O)c1cc(-c2ccccn2)nc2ccccc12)c1ccncc1 (stereo unspecified),·,·,i,·
O=C(NCc1ccsc1)c1nc(-c2ccc(Cl)cc2)c2cnccn12,17.8%,5.9%,i,8.1
Cc1ccc(-c2cc(C(=O)N3CCN(c4ccccc4)CC3)c3cnn(C)c3n2)cc1,3.1%,26.1%,·,-4.1
COc1ccccc1-c1nc(C(=O)NCc2cccnc2)n2ccccc12,-9.4%,2.6%,89.1µM*,-10.0
COc1ccccc1-c1nc(N2CCOCC2)cc2c1CN(Cc1cnn(C)c1)C2=O,1.8%[87.6 µM],4.3%[87.6 µM],35.5µM*,22.8
COc1ccc(-c2cc(C(=O)Nc3ccccc3F)c3cnn(C)c3n2)cc1,·,·,·,-10.6
CCCc1noc(-c2ccn3c(CNC(=O)c4c(F)cccc4F)nnc3c2)n1,-11.6%,-10.0%,28.2µM*,27.8
Cn1ncc2c(C(=O)N3CCCC3)cc(-c3ccc(Cl)cc3Cl)nc21,-4.4%,-3.4%,·,-17.0
O=C1Nc2ccc(-c3ccco3)cc2C(=O)N2CCN(C(=O)NC3CCCCC3)C[C@H]12,2.0%[87.6 µM],-3.2%[87.6 µM],28.2µM*,-15.4
CN(C)CC(=O)N1CCC2(C1)CN(C)c1ccc(C(=O)NCc3cccs3)cc12 (stereo unspecified),-0.8%[87.6 µM],7.7%[87.6 µM],39.8µM*,4.6
CSc1ccc(-c2cccc(C(=O)NCCNC(=O)Cc3ccc(F)cc3)c2)cc1,3.6%[12.5 µM],5.8%,·,8.7
O=C(NC1CCCN(c2ccc3nnc(-c4ccccc4)n3n2)C1)c1ccncc1 (stereo unspecified),·,·,·,-0.1
CCC(=O)N1CCCC(Cc2nc(C3CCOCC3)no2)C1 (stereo unspecified),-6.9%,-23.8%,i,4.0
CCCCCNC(=O)c1cc(-c2cccc(OC)c2)nc2c1cnn2C,·,·,·,14.4
SMILES,SNCA viab count,SNCA expr inh,KDM5B inhibitor,IP6K1 inh
O=C(NCc1ccc2c(c1)OCO2)C1CCN(C(=O)c2ccc(-c3cccs3)cc2)CC1,·,·,·,-10.9
Fc1ccc(CCNc2cc(Cl)nc3ccnn23)cc1,-5.2%[87.6 µM],11.8%[87.6 µM],i,15.0
COc1ccc(-c2ccc3c(c2)C(=O)N2CC[C@H](NC(=O)CCC(=O)O)[C@H]2C(=O)N3)cc1,-1.7%,8.2%,20µM*,-7.3
Cc1cc(F)ccc1-c1[nH]nc2ncc(-c3ccc([S+](C)(=O)[O-])cc3)nc12,-18.1%[87.6 µM],?,35.5µM*,5.1
COc1cc2c(cc1OC)C(C[C@H]1CN(C(=O)C(=O)O)CC[C@H]1CC(=O)O)=NCC2,22.4%[87.6 µM],11.1%[87.6 µM],i,0.2
Cc1ccc(S(=O)(=O)c2ccc([N+](=O)[O-])o2)cc1,9.47µM*,·,·,-8.5
C[S+](=O)([O-])c1ccc(-c2cc3c(ccn3Cc3ccncc3)c(N3CCOCC3)n2)cc1,?,-14.7%,25.1µM*,-3.2
COc1ccccc1Nc1ccnc(N2CCC(C(=O)NCc3ccc4c(c3)OCO4)CC2)n1,8.8%,?,·,11.3
COc1ccc(CNC(=O)c2cc(-c3ccccc3C(F)(F)F)nc3[nH]ncc23)cc1OC,·,·,·,20.5
CC(C)(C)c1nc(C(=O)NCc2cccnc2)n2ccccc12,-4.5%,-29.8%,100µM*,-13.7
COCCCNC(=O)CNC(=O)c1ccc(-c2cccc(C(F)(F)F)c2)cc1,-6.7%[12.5 µM],-6.1%,·,-3.7
O=C(CCNc1c(-c2cccc(F)c2)nc2cnccn12)NCc1ccccc1F,?,-2.7%,28.2µM*,4.0
O=C1CCN(Cc2ccc(C(F)(F)F)cc2)CCCC(c2nc(-c3cccnc3)no2)CCN1 (stereo unspecified),-1.8%,4.6%,i,19.7
CC(C)[S+](=O)([O-])N(C)Cc1cccc(N2CCN([S+](=O)([O-])c3c(Cl)cccc3Cl)CC2)c1F,·,·,·,4.1
CSc1ccc(-c2ccc3c(c2)C(=O)N2CC[C@H](NC(=O)C4CCCC4)[C@H]2C(=O)N3)cc1,-7.3%,42.1%,25.1µM*,0.1
CC(C)c1noc(-c2ccn3c(CNC(=O)c4cccc(N(C)C)c4)nnc3c2)n1,-6.7%,93.0%,28.2µM*,-2.2
Cn1nccc1CN1CCCC2(COc3ccccc3C(=O)N2)C1 (stereo unspecified),?,?,39.8µM*,7.0
O=C(NCc1ccccc1F)c1ccc2nc(-c3cccnc3Cl)oc2c1,-4.9%[87.6 µM],21.4%[87.6 µM],·,-1.5
O=C(c1ccc(S(=O)(=O)N2CCCC2)cc1)N1CCN(c2cccc(Cl)c2)CC1,·,·,i,·
COc1ncccc1-c1cnc2[nH]cc(CC(=O)Nc3ccccc3)c2c1,?,30.4%[87.6 µM],35.5µM*,-1.8
COc1nccnc1NC1CCN(C(=O)Cc2c(C)noc2C)CC1,1.5%,-5.3%,31.6µM*,-5.7
Cc1cc(C[C@@H]2COC[C@@H]2NC(=O)COc2cccc(C)c2C)on1,4.3%,-28.4%,20µM*,1.6
COc1ccccc1-c1ccc(CN2CCCCC2C(=O)Nc2ccccc2F)cc1 (stereo unspecified),·,·,·,21.2
COc1ccc(-c2ccnc(N[C@H]3CO[C@H]4[C@@H]3OC[C@H]4OC(=O)Nc3cccc(C(F)(F)F)c3)n2)cc1,-8.2%,-19.5%,22.4µM*,-14.0
O=C(NCc1cccs1)C1CCCN(c2ccnc3ccnn23)C1 (stereo unspecified),?,-2.7%[87.6 µM],·,11.9
Cc1ccc(CN2CCC3(CC2)CN(c2ncccn2)CC3CO)cc1C (stereo unspecified),4.8%,5.4%,25.1µM*,5.8
Cc1cccc(CCNC(=O)c2noc(-c3ccc4c(c3)OCO4)n2)c1,5.9%,-9.7%,31.6µM*,0.0
O=C(NCC(F)(F)F)c1ccc2nc(-c3ccncc3)oc2c1,15.4%,60.5%,·,26.8
CCOc1nccnc1NC1CCN(C(=O)NC)CC1,3.3%,-22.2%,28.2µM*,5.3
